Compounds without any hit were thinned out: in the full panel of roughly 79,000, 15% have a hit. A number with no mark means an inactive call. Activity calls are given as the source filed them. No stated cut-off is given here; in the data, active means growth inhibition above about 70%; inactive means the rest.
How the values were obtained:
[1] = NCI Yeast Anticancer Drug Screen. Data for the rad50 strain (AID 155);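 further: 0% = growth of vehicle-only cultures of the same strain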; settings: S. cerevisiae rad50 strain growth inhibition, stronger effect = higher value
How it was run: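 Yeast carrying a defined DNA repair defect were exposed to test compounds, and growth was compared with vehicle-treated controls to give percent inhibition.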

[2] = NCI Yeast Anticancer Drug Screen. Data for the mec2-1 strain (AID 157); settings: S. cerevisiae mec2-1 strain, stronger effect = higher value
How it was run: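 Readout is yeast growth inhibition, normalised to vehicle-treated controls, in the mec2-1 strain exposed to compound.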

[3] = NCI Yeast Anticancer Drug Screen. Data for the sgs1 mgt1 strain (AID 161);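 further: 0% = growth of cultures given vehicle only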; settings: S. cerevisiae sgs1 mgt1 strain, stronger effect = higher value
How it was run: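 This yeast growth screen uses a strain with defined DNA-repair lesions; compound-treated growth is compared with vehicle-treated growth.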

[4] = NCI Yeast Anticancer Drug Screen. Data for the cln2 rad14 strain (AID 165);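 further: 0% = growth equal to vehicle treated cultures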; settings: S. cerevisiae cln2 rad14 strain, stronger effect = higher value
How it was run: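 Relative to vehicle controls, growth inhibition of compound-treated cln2 rad14 yeast was recorded.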

[5] = NCI Yeast Anticancer Drug Screen. Data for the bub3 strain (AID 167); settings: S. cerevisiae bub3 mutant strain, stronger effect = higher value
How it was run: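 Compounds were applied to a genetically altered yeast strain carrying a cell-cycle control defect. Growth inhibition was scored against vehicle-treated controls.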

[6] = NCI Yeast Anticancer Drug Screen. Data for the mlh1 rad18 strain (AID 175); settings: S. cerevisiae mlh1 rad18 strain growth inhibition, stronger effect = higher value
How it was run: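 Test agents were incubated with a yeast strain of defined genotype (DNA damage repair defect). Inhibition of growth was derived by comparison with vehicle-exposed cultures.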

[7] = at 5.0 µM (retest, dose inferred, filed as 0.5)
[8] = at 50.0 µM (retest, dose inferred, filed as 5.0)

| SMILES | growth inhibition [1, 7] | growth inhibition [1, 8] | growth inhibition ([1]; at 50.0 µM) | growth inhibition [2, 7] | growth inhibition [2, 8] | growth inhibition ([2]; at 50.0 µM) | growth inhibition [3, 7] | growth inhibition [3, 8] | growth inhibition ([3]; at 50.0 µM) | growth inhibition [4, 7] | growth inhibition [4, 8] | growth inhibition ([4]; at 50.0 µM) | growth inhibition [5, 7] | growth inhibition [5, 8] | growth inhibition ([5]; at 50.0 µM) | growth inhibition [6, 7] | growth inhibition [6, 8] | growth inhibition ([6]; at 50.0 µM) |
| --- | --- | --- | --- | --- | --- | --- | --- | --- | --- | --- | --- | --- | --- | --- | --- | --- | --- | --- |
| CS(=O)(=O)OCCN(CCOS(C)(=O)=O)c1ccc(C=Nc2ccc(-c3csc(-c4ccc(Br)cc4)n3)cc2)c(Cl)c1 | 0% | 71% (active) | 71.7% (active) | -4% | 51% | 56.2% | 1% | 83% (active) | 92.3% (active) | -10% | 68% | 46.3% | 3% | 87% (active) | 80.1% (active) | 0% | 76% (active) | 90.7% (active) |
| Nc1ccc2c(SCc3ccc([N+](=O)[O-])cc3)c3ccccc3nc2c1 | 86% (active) | 84% (active) | 73.5% (active) | 98% (active) | 94% (active) | 87.7% (active) | 40% | 94% (active) | 88.8% (active) | 90% (active) | 93% (active) | 84.5% (active) | 97% (active) | 94% (active) | 84.2% (active) | 96% (active) | 93% (active) | 83.9% (active) |
| COc1ccc(/C(=C/CN2CCC3CCC(C3)C2)c2ccccc2)cc1 (stereo not given) | -3% | -17% | 40.9% | 5% | -11% | 14.6% | -31% | -27% | 50.8% | -6% | -19% | 12.9% | -3% | 11% | 17.6% | -13% | -34% | 12.7% |
| CCCCCCN(CCCCCC)P(=O)(N1CC1C)N1CC1C (stereo not given) | -2% | 99% (active) | -11.6% | -5% | 99% (active) | 32.4% | -3% | 33% | 10.1% | 3% | 99% (active) | -7.75% | 7% | 99% (active) | 81.2% (active) | -2% | 99% (active) | 24.9% |
| CC(C)=CCC(CC=C(C)C)c1ccncc1 (tested in a mixture with another compound) | 16% | 99% (active) | 99.2% (active) | 15% | 99% (active) | 99.5% (active) | -92% | 100% (active) | 99.5% (active) | 5% | 98% (active) | 99.4% (active) | 21% | 99% (active) | 98.8% (active) | 49% | 99% (active) | 99.5% (active) |
| CN1C=Cc2ccccc2C1C(C1c2ccccc2C=CN1C)[N+](=O)[O-] (stereo not given) | 0% | 5% | -5.6% | 8% | 12% | -9.95% | -2% | 56% | 49% | 2% | 7% | 2.65% | -4% | 14% | 15.8% | -11% | 1% | -13.5% |
| CCN(CC)CCCNc1nc(NCCCN(CC)CC)c2nc(-c3ccccc3)c(-c3ccccc3)nc2n1 | -3% | 93% (active) | 66.5% | 2% | 93% (active) | 61.4% | -2% | 94% (active) | 63.8% | 0% | 47% | 77.4% (active) | -4% | 92% (active) | 56.1% | -6% | 94% (active) | 98.5% (active) |
| Cc1c(N)nc(C(CC(N)=O)NCC(N)C(N)=O)nc1C(=O)NC(C(=O)NC(C)C(O)C(C)C(=O)NC(C(=O)NCCc1nc(-c2nc(C(=O)NCCCNC(C)c3ccccc3)cs2)cs1)C(C)O)C(OC1OC(CO)C(O)C(O)C1OC1OC(CO)C(O)C(OC(N)=O)C1O)c1cnc[nH]1 (stereo not given) | 97% (active) | 98% (active) | 92.2% (active) | 97% (active) | 99% (active) | 93.5% (active) | 95% (active) | 98% (active) | 93.5% (active) | 85% (active) | 93% (active) | 90.4% (active) | 93% (active) | 98% (active) | 93.3% (active) | 98% (active) | 99% (active) | 92.2% (active) |
| COc1cc(-c2nn3c(=O)n(-c4ccc(Cl)cc4)c(=O)nc3s2)cc(OC)c1OC | 6% | -2% | 30.8% | 0% | 18% | -0.6% | 1% | 4% | 20.9% | 7% | -7% | 24% | 1% | 17% | 3.3% | -2% | 3% | 2.35% |
| O=C1c2ccccc2C2(O)c3cc4ccccc4cc3OC12O (stereo not given) | -7% | 41% | 52.2% | -15% | 19% | 52.2% | -16% | 6% | 43% | -10% | 44% | 37% | -6% | 59% | 44% | -24% | 55% | 72.7% (active) |

Reference: PubChem BioAssay (NCI)
